Assay results reported in PubChem BioAssay (NCI).
This is part of a sample that, as a whole, favours compounds with a hit. Of some 83,000 tested, about 20% had one in any assay.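 Assay: single dose, 48 h. Readout: percent growth (0 = no net growth; negative = cell death). Active: <10.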 A number with no mark means an inactive call. Calls of active or inactive are those of the source.

tested on: K-562 leukemia; assay: NCI-60 one-dose screen, 48 h (100 = growth as untreated, 0 = no growth, -100 = all killed); conditions: 10 µM unless noted

| Compound | growth |
| --- | --- |
| CCOC(=O)c1ccc[nH]1 | 88.5% |
| COc1cc(Cc2cc(-c3ccccc3)nn(Cc3ccccc3)c2=O)cc(OC)c1OC | 20.6% |
| O=C(Nc1ccc(Nc2ccncc2)cc1)c1ccc(Nc2ccnc3ccc([N+](=O)[O-])cc23)cc1 | 80.5% |
| C[C@H]1[C@H](C)CC[C@]2(C(=O)NCCNCCN)CC[C@]3(C)C(=CC[C@@H]4[C@@]5(C)CCC(=O)C(C)(C)[C@@H]5CC[C@]43C)[C@H]12 | -9.33% (active) |
| COc1ccc(C/C(C)=C(\c2ccc(Cl)cc2)c2ccc(OCCN3CCCC3)cc2)cc1 | 13% |
| CCOc1ccc(NC(=O)Nc2ccc(OCC)cc2)cc1 | 97.6% |
| Cc1ccc(NC(=O)c2cc3ccccc3cc2O)c(C)c1 | 63.6% |
| COC(=O)c1c2c(c[n+]([O-])c1C)C(=O)C=C(NCc1ccccc1)C2=O | -29% (active) |
| C=C1C(=O)O[C@H]2[C@H]1CC/C(CNC(=O)Cc1c[nH]c3ccccc13)=C\CC[C@@]1(C)O[C@@H]21 | -12.2% (active) |
| C#CCOc1ccc2nc(CCl)c(Cl)c(Nc3cccc(C(F)(F)F)c3)c2c1 | 38.8% |
| O=C1/C(=C/c2cccc(Br)c2)COc2ccc(O)cc21 | 2.93% (active) |
| CCN(CC)CCOc1ccc(/C(=C(\C)Cc2ccc(OC)cc2)c2ccc(OC(=O)NCc3ccccc3)cc2)cc1 | -51% (active) |
| O=C(CCCCCCCC(=O)N1CCCCC1)N1CCCCC1 | 114% |
| Cc1ccc(-c2nc(SCC(=O)N3CCN(c4cc5c(cc4F)c(=O)c(C(=O)O)cn5C4CC4)CC3)nc(Cl)c2C#N)cc1 | 98.2% |
| CSc1ccc2c3c(n(C[C@H](O)CO)c(=O)c2c1)-c1ccccc1C3=O | 20.7% |
| Cc1cn(C)cn1 | 106% |
| C#Cc1cccc(Nc2ncnc3cc(NC(=O)CCl)ccc23)c1 | -15.6% (active) |
| O=S(=O)(NCCNc1nccc(-c2c(-c3ccc(F)c(O)c3)nc3sccn23)n1)c1ccc(Cl)cc1 | 15.7% |
| COc1ccc(C(O)c2cc3c(N)c(C(=O)Nc4cccc5ccccc45)sc3nc2C)cc1 (stereo unspecified) | 12% |
| O=C(Nc1cc(Cl)ccc1O)c1ccccc1Nc1ccnc(C(F)(F)F)c1 | 0.85% (active) |
| COc1ccc(/C=C2\c3cc(OC)c(OC)c(OC)c3CC[C@@H]2O)cc1F | 13.4% |
| CCN(CC)C(=O)C1=C(C)NC(=O)NC1c1ccc2c(c1)OCO2 (stereo unspecified) | 101% |
| COc1ccc(C=Nc2c(C(=O)Nc3cccc(Cl)c3C)sc3nc(C)c(C(=O)/C=C/c4ccc(OC)cc4)cc23)cc1 | 17.1% |
| CC(C)(C)c1ccc(S(=O)(=O)Oc2ccc(-c3sc4cc(OS(=O)(=O)c5ccc(C(C)(C)C)cc5)ccc4c3C(=O)c3ccc(OCCN4CCCCC4)cc3)cc2)cc1 | 103% |
| COc1cc(/C=C/c2cc(/C=C/c3ccc(O)c(OC)c3)n(C(=O)Nc3ccc(Cl)cc3)n2)ccc1O | -7.3% (active) |
| O=c1cc(CP(=O)(O)O)c2cc(O)c(-c3ccccc3)cc2o1 | 105% |
